“And” between values parts separate entries of the source, which are not always exact repeats. Equal values may be shown once. Results filed as inconclusive are left out. The source made the active and inactive calls. Calls follow the shape of the dose curve; as a rule, active = well fitted curve in the direction sought with a large enough effect; inconclusive = small, poorly fitted or top-dose-only effect, or another doubt; inactive = no such curve, though single readings can be large; an effect the other way counts as inactive or inconclusive.
Legend:
[1] = test system: JEG-3; assay: Primary qHTS to identify gynecologic anti-cancer compounds using libraries of approved drugs and bioactive compounds (AID 1345084); details: Gynecologic cancer cell panel viability, ATPlite luminescence, 48 h; series mostly up to 57.5 µM; also: nearly all actives have a fitted effect of over 55% in size
How it was run: (§1)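 Five-point cytotoxicity, 48 h drug exposure at 37 C, 5% CO2, on cells seeded 16 h beforehand. ATP content read by ATPlite luminescence.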

[2] = test system: OV90; assay: as above; details: Gynecologic cancer cell panel viability, ATPlite luminescence, 48 h; series mostly up to 57.5 µM
How it was run: as §1

[3] = test system: PA-1; assay: as above; details: Gynecologic cancer cell panel viability, ATPlite luminescence, 48 h; series mostly up to 57.5 µM
How it was run: as §1

[4] = test system: SKOV3; assay: as above; details: Gynecologic cancer cell panel viability, ATPlite luminescence, 48 h; series mostly up to 57.5 µM
How it was run: as §1

[5] = test system: Tov-21-G; assay: as above; details: Gynecologic cancer cell panel viability, ATPlite luminescence, 48 h; series mostly up to 57.5 µM
How it was run: as §1

[6] = test system: Tov112D; assay: as above; details: Gynecologic cancer cell panel viability, ATPlite luminescence, 48 h; series mostly up to 57.5 µM
How it was run: as §1

[7] = Drug repurposing screens with cells derived from glioblastoma tumor samples (AID 1345199); details: GBM patient neurospheres viability, ATP luminescence, 48 h; also: nearly all actives have a fitted effect of over 40% in size; also: potency is read from the fitted curve at half-maximal effect
How it was run: (§2)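 Primary testing used CD133+ neurospheres from four GBM patients, seven concentrations, 48 h exposure and ATP-based viability; confirmation added three slower-growing patient lines.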

[8] = test system: astro; assay: as above; details: viability, ATP luminescence, 48 h; series mostly up to 45.9 µM
How it was run: as §2

[9] = at 45.9 µM (top of the series), tumour line B
[10] = at 45.9 µM (top of the series), tumour line D
[11] = at 46.1 µM (top of the series), tumour line C
[12] = at 46 µM (top of the series), tumour line A
% is scaled to controls: 0 for no effect and ±100 for the full control effect.

CC(C)c1cc2c(c(O)c1O[C@@H]1O[C@H](CO)[C@@H](O)[C@H](O)[C@H]1O)CC1(O)CCC(O)C(C)(C)C1CC2 (stereo not given in full)
inactive: Potency [1] | Potency [2] | Potency [3] | Potency [4] | Potency [5] | Potency [6]

CC(/C=C/C1(O)C(C)(C)CC(O)CC1(C)O)OC1OC(CO)C(O)C(O)C1O (stereo not given)
inactive: Potency [1] | Potency [2] | Potency [3] | Potency [4] | Potency [5] | Potency [6]

CC(=O)OC[C@@]12[C@H](O)C[C@@H](C)[C@]3(C[C@@H](c4ccoc4)OC3=O)[C@H]1C[C@H](O)C[C@]21CO1
inactive: Potency [1] | Potency [2] | Potency [3] | Potency [4] | Potency [5] | Potency [6]

Nc1c(Br)cc(Br)cc1CNC1CCC(O)CC1 (stereo not given)
inactive: Potency [1] | Potency [2] | Potency [3] | Potency [4] | Potency [5] | Potency [6] | activity, negative = cell killing [7, 9] -15.5% | activity, negative = cell killing [7, 10] -18.1% | activity, negative = cell killing [7, 11] -10.6% | Potency [8]
active: Potency ([7]; tumour line A) 14.1 µM

CC1OC(O[C@H]2[C@@H](O)C[C@@]3(C)C([C@H](O)C[C@]4(C)C3CC=C3C5CC(C)(C)CC[C@]5(C(=O)OC5OC(CO)C(O)C(O)C5OC5OCC(OC6OCC(OC7OCC(O)C(O)C7O)C(O)C6O)C(OC6OCC(O)(CO)C6O)C5O)CC[C@]34C)[C@]2(C)CO)C(O)C(O)C1O (stereo not given in full)
inactive: activity change, negative = cytotoxicity [1] -1.46% [at 6.55 µM] | activity change, negative = cytotoxicity [2] 3.36% [at 6.55 µM] | activity change, negative = cytotoxicity [3] 2.16% [at 6.55 µM] | activity change, negative = cytotoxicity [4] -0.54% [at 6.55 µM] | activity change, negative = cytotoxicity [5] -10.9% [at 6.55 µM] | activity change, negative = cytotoxicity [6] 7.32% [at 6.55 µM]

OC[C@H]1O[C@@H](Oc2cc(O)cc(-c3cc4ccc(O)cc4o3)c2)[C@H](O)[C@@H](O)[C@@H]1O
inactive: Potency [1] | Potency [2] | Potency [3] | Potency [4] | Potency [5] | Potency [6]

C=C1C2(CCC(=O)OC2(C)C)CC(OC(=O)/C(C)=C/C)C2(C)C13OC14C(=O)OC(C)(C(=O)C12C(=O)OC4C)C3OC(C)=O (stereo not given)
inactive: Potency [1] | Potency [2] | Potency [3] | Potency [4] | Potency [5] | Potency [6]

C[C@@H]1C[C@H]2[C@@H]3CCC4=CC(=O)C=C[C@]4(C)[C@@]3(F)[C@@H](O)C[C@]2(C)[C@@]1(O)C(=O)COP(=O)(O)O
inactive: Potency [1] | Potency [2] | Potency [3] | Potency [4] | Potency [5] | Potency [6] | activity, negative = cell killing [7, 9] -3.61% | activity, negative = cell killing [7, 10] 1.29% | activity, negative = cell killing [7, 12] -0.902% | activity, negative = cell killing [7, 11] -0.678% | Potency [8]

C=CC(C)(O)CC/C=C(\C)C(=O)OCC1OC(OC2CCC3(C)C(CCC4(C)C3CC=C3C5CC(C)(C)C(O)CC5(C(=O)O)CCC34C)C2(C)C)C(O)C(OC2OC(CO)C(O)C(OC3OC(CO)C(O)C(OC4OC(COC5OC(CO)C(O)C(O)C5O)C(O)C(O)C4O)C3O)C2O)C1O (stereo not given)
inactive: activity change, negative = cytotoxicity [1] 7.76% [at 6.55 µM] | activity change, negative = cytotoxicity [2] 12.5% [at 6.55 µM] | activity change, negative = cytotoxicity [3] 15.1% [at 6.55 µM] | activity change, negative = cytotoxicity [4] 0.954% [at 6.55 µM] | activity change, negative = cytotoxicity [5] 2.74% [at 6.55 µM] | activity change, negative = cytotoxicity [6] -3.38% [at 6.55 µM]

COc1cc(C2OCC3C(c4ccc(OC5OC(CO)C(O)C(O)C5O)c(OC)c4)OCC23)ccc1O (stereo not given)
inactive: Potency [1] | Potency [2] | Potency [3] | Potency [4] | Potency [5] | Potency [6]

CCOc1ccc(-c2ccc(Cn3c(CC(C)(C)C(=O)O)c(SC(C)(C)C)c4cc(OCc5ccc(C)cn5)ccc43)cc2)cn1
inactive: Potency [1] | Potency [2] | Potency [3] | Potency [4] | Potency [5] | Potency [6]

CC1CC(=O)C2=C(O1)OC1(C)CCC3C(C)(C)C=CC(=O)C3(C)C1C2 (stereo not given)
inactive: Potency [1] | Potency [2] | Potency [3] | Potency [4] | Potency [5] | Potency [6]

C=C1CCC2C(C)(CO[C@@H]3O[C@H](CO)[C@@H](O)[C@H](O)[C@H]3O)C(O)CCC2(C)C1C(=O)CC1=CCOC1=O (stereo not given in full)
inactive: Potency [1] | Potency [2] | Potency [3] | Potency [4] | Potency [5] | Potency [6]

C[C@H](NCc1ccc(OCc2ccccc2F)cc1)C(N)=O
inactive: Potency [1] | Potency [2] | Potency [3] | Potency [4] | Potency [5] | Potency [6]

COc1cc(C2Oc3c(OC)cc(CCCO[C@@H]4O[C@H](CO)[C@@H](O)[C@H](O)[C@H]4O)cc3C2CO)ccc1O (stereo not given in full)
inactive: Potency [1] | Potency [2] | Potency [3] | Potency [4] | Potency [5] | Potency [6]

C[C@]12C=CC(=O)C=C1CC[C@@H]1[C@@H]2[C@@H](O)C[C@@]2(C)[C@H]1CC[C@]2(O)C(=O)COC(=O)CCC(=O)O
inactive: Potency [1] | Potency [2] | Potency [3] | Potency [4] | Potency [5] | Potency [6] | activity, negative = cell killing [7, 9] -11.2% | activity, negative = cell killing [7, 10] -5.28% | activity, negative = cell killing [7, 12] -20.8% | activity, negative = cell killing [7, 11] 7.76%

CC(=O)OC(C)OC(=O)C(C)c1ccc(-c2ccccc2)c(F)c1 (stereo not given)
inactive: Potency [1] | Potency [2] | Potency [3] | Potency [4] | Potency [5] | Potency [6] | activity, negative = cell killing [7, 9] 13.2% and -1.22% | activity, negative = cell killing [7, 10] 13.1% and -23.3% | activity, negative = cell killing [7, 12] -17.1% | activity, negative = cell killing [7, 11] 1.46% and -25.4% | Potency [8]

C=C1CCC(OC(C)=O)C2(C)CC3(O)OC(=O)C(C)=C3CC12 (stereo not given)
inactive: Potency [1] | Potency [2] | Potency [3] | Potency [4] | Potency [5] | Potency [6]

COc1ccc(/C=C/C(=O)O[C@H]2[C@@H]3C=CO[C@@H](O[C@@H]4O[C@H](CO)[C@@H](O)[C@H](O)[C@H]4O)[C@@H]3[C@@]3(CO)O[C@@H]23)cc1O
inactive: Potency [1] | Potency [2] | Potency [3] | Potency [4] | Potency [5] | Potency [6]

CN(C)c1cccc(-c2c3c(=O)n(-c4ccccc4Cl)[nH]c3cc(=O)n2C)c1
inactive: Potency [1] | Potency [2] | Potency [3] | Potency [4] | Potency [5] | Potency [6]

CC(=O)OC1C=C(C(=O)O)C2(CO)CCC(C)C(C)(CCc3ccoc3)C2C1 (stereo not given)
inactive: Potency [1] | Potency [2] | Potency [3] | Potency [4] | Potency [5] | Potency [6]

C=C(C)[C@@H](C)[C@H]1O[C@]23C[C@]4(CO2)C(CCC2[C@@]5(C)CC[C@H](O[C@@H]6OC[C@H](O)[C@H](O[C@@H]7O[C@H](CO)[C@@H](O)[C@H](O)[C@H]7O)[C@H]6O[C@@H]6O[C@@H](CO)[C@H](O)[C@H]6O)C(C)(C)C5CC[C@]24C)C3[C@@](C)(O)[C@@H]1OC(C)=O (stereo not given in full)
inactive: activity change, negative = cytotoxicity [1] 10.2% [at 11.6 µM] | activity change, negative = cytotoxicity [2] 2.63% [at 11.6 µM] | activity change, negative = cytotoxicity [3] 20.8% [at 11.6 µM] | activity change, negative = cytotoxicity [4] 6.78% [at 11.6 µM] | activity change, negative = cytotoxicity [5] 0.172% [at 11.6 µM] | activity change, negative = cytotoxicity [6] 3.31% [at 11.6 µM]

CC1=CCC2C(C)(CO)CCCC2(CO)C1CO (stereo not given)
inactive: Potency [1] | Potency [2] | Potency [3] | Potency [4] | Potency [5] | Potency [6]

CC(C)NC[C@H](O)COc1ccc(CCOCC2CC2)cc1
inactive: Potency [1] | Potency [2] | Potency [3] | Potency [4] | Potency [5] | Potency [6]

CCC[C@@H]1C[C@@H](C(=O)N[C@@H]([C@H]2O[C@H](SC)[C@H](OP(=O)(O)O)[C@@H](O)[C@H]2O)[C@H](C)Cl)N(C)C1
inactive: Potency [1] | Potency [2] | Potency [3] | Potency [4] | Potency [5] | Potency [6] | activity, negative = cell killing [7, 9] -3.77% and -8.29% | activity, negative = cell killing [7, 10] -15.4% and -22.6% | activity, negative = cell killing [7, 11] -6.5% and -2.32% | Potency [8]

Cc1ccc2c(c1)C=Cc1cc(C)ccc1C2c1cn(Cc2ccc(C(=O)Nc3nn[nH]n3)o2)c(=O)[nH]c1=S
inactive: Potency [1] | Potency [2] | Potency [3] | Potency [4] | Potency [5] | Potency [6]

COc1cc([C@@H]2Oc3c(OC)cc(CCCO)cc3[C@@H]2CO[C@@H]2O[C@H](CO)[C@@H](O)[C@H](O)[C@H]2O)ccc1O
inactive: Potency [1] | Potency [2] | Potency [3] | Potency [4] | Potency [5] | Potency [6]

CN1Cc2c(N)cccc2C(c2ccccc2)C1 (stereo not given)
inactive: Potency [1] | Potency [2] | Potency [3] | Potency [4] | Potency [5] | Potency [6] | activity, negative = cell killing [7, 9] -10.9% | activity, negative = cell killing [7, 10] -22.4% | activity, negative = cell killing [7, 12] -25.6% | activity, negative = cell killing [7, 11] -16.4%

CC1(C(=O)O)CCCC2(C)C1CCC13CC(CCC21)C1(CO)OC31 (stereo not given)
inactive: Potency [1] | Potency [2] | Potency [3] | Potency [4] | Potency [5] | Potency [6]

CC(=O)O[C@@]1(C)C[C@@H](O)[C@]2(O)C=CO[C@@H](O[C@@H]3O[C@H](CO)[C@@H](O)[C@H](O)[C@H]3O)[C@@H]21
inactive: Potency [1] | Potency [2] | Potency [3] | Potency [4] | Potency [5] | Potency [6]

COC(=O)C12C(=O)C(C)=C(O)C1(C)C(C)=CC1C34CCC(OC3=O)C(C)(C)C4CCC12C (stereo not given)
inactive: Potency [1] | Potency [2] | Potency [3] | Potency [4] | Potency [5] | Potency [6]

Cc1cc(O)cc(Oc2cc(C)c(C(=O)O)c(O)c2)c1
inactive: Potency [1] | Potency [2] | Potency [3] | Potency [4] | Potency [5] | Potency [6]

CCC(=O)NS(=O)(=O)c1ccc(-c2c(-c3ccccc3)noc2C)cc1
inactive: Potency [1] | Potency [2] | Potency [3] | Potency [4] | Potency [5] | Potency [6] | activity, negative = cell killing [7, 9] 0.0321% | activity, negative = cell killing [7, 10] 8.31% | activity, negative = cell killing [7, 12] -24% | activity, negative = cell killing [7, 11] -3.29% | Potency [8]
